Test results from PubChem BioAssay AID1159580 (chemical genetic matrix, 2015).
Where “and” joins values, the source holds several entries; their conditions need not be identical. Equal entries are not always repeated. Out of some 5,500 compounds screened, about 2,000 (36%) were called active. Another 18% or so got no clear call; they are omitted. Rule as the data show it: active = normalized growth mostly below about 0.91 (no sharp cut-off); inconclusive = no clear call, values can overlap the other calls; inactive = mostly above about 0.92. The list shows a part of the results.

Assay: chemical genetic growth profiling, strain panel (AID 1159580);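 also: tested at 20 µM; growth read once vehicle control cultures reached saturation at 30 °C; 1 = growth at the plate median or of vehicle wells; lower values mean less growth of the strain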
Settings: S. cerevisiae deletion strains, growth OD

Measured: normalized growth

CN1C(=O)CCS(=O)(=O)C1c1ccc(Cl)cc1 (stereo unspecified)
inactive: locus YAL013W, strain DEP1, hits give low values 1.01 | locus YAL021C, strain ccr4, hits give low values 0.981 | locus YAL026C, strain drs2, hits give low values 0.982 | locus YAL030W, strain snc1, hits give low values 0.992 | locus YAL040C, strain CLN3, hits give low values 1.03 | locus YBL061C, strain skt5, hits give low values 1 | locus YBR009C, strain hhf1, hits give low values 0.953 | locus YBR021W, strain FUR4, hits give low values 1.02 | locus YBR023C, strain chs3, hits give low values 0.995 | locus YBR171W, strain sec66, hits give low values 0.988 | locus YBR229C, strain ROT2, hits give low values 1.01 | locus YBR231C, strain swc5, hits give low values 0.965 | locus YBR279W, strain paf1, hits give low values 0.99 | locus YCL011C, strain gbp2, hits give low values 1.01 | locus YCL016C, strain dcc1, hits give low values 1.01 | locus YCL029C, strain bik1, hits give low values 1.02 | locus YCL061C, strain MRC1 (second series), hits give low values 0.999 | locus YCL061C, strain MRC1, hits give low values 0.99 | locus YCL069W, strain vba3, hits give low values 0.949 | locus YCR088W, strain abp1, hits give low values 0.982 | locus YDL005C, strain med2, hits give low values 0.991 | locus YDL035C, strain GPR1, hits give low values 1.02 | locus YDL040C, strain nat1, hits give low values 0.973 | locus YDL074C, strain BRE1, hits give low values 1.04 | locus YDL101C, strain DUN1, hits give low values 1.02 | locus YDL134C, strain PPH21, hits give low values 1.01 | locus YDL185W, strain tfp1, hits give low values 1.03 | locus YDL192W, strain arf1, hits give low values 1.01 | locus YDR001C, strain nth1, hits give low values 0.976 | locus YDR069C, strain doa4, hits give low values 0.971 | locus YDR101C, strain arx1, hits give low values 1.01 | locus YDR137W, strain rgp1, hits give low values 0.993 | locus YDR150W, strain NUM1, hits give low values 1.01 and 1 | locus YDR159W, strain sac3, hits give low values 0.883 | locus YDR162C, strain NBP2, hits give low values 1.02 | locus YDR195W, strain ref2 0.956 | locus YDR297W, strain sur2, hits give low values 0.983 | locus YDR318W, strain mcm21, hits give low values 1.01 | locus YDR334W, strain swr1, hits give low values 0.951 | locus YDR335W, strain msn5, hits give low values 0.972 | locus YDR363W, strain ESC2, hits give low values 1.03 | locus YDR388W, hits give low values 1.01 | locus YDR392W, strain spt3, hits give low values 0.939 | locus YDR502C, strain sam2, hits give low values 1.01 | locus YEL003W, strain gim4, hits give low values 0.982 | locus YEL037C, strain rad23, hits give low values 0.982 | locus YEL061C, strain CIN8 (second series), hits give low values 0.995 | locus YEL061C, strain CIN8, hits give low values 1.01 | locus YER002W, strain NOP16, hits give low values 1.01 | locus YER015W, strain faa2, hits give low values 0.985 | locus YER016W, strain bim1, hits give low values 1.03 | locus YER110C, hits give low values 1.01 | locus YER111C, strain swi4, hits give low values 0.996 | locus YER155C, strain BEM2 (second series), hits give low values 1 | locus YER155C, strain BEM2, hits give low values 1.01 | locus YER167W, strain BCK2, hits give low values 1.01 | locus YFR010W, strain ubp6, hits give low values 0.954 | locus YGL078C, strain dbp3, hits give low values 0.998 | locus YGL086W, strain mad1, hits give low values 1.01 | locus YGL167C, strain pmr1, hits give low values 0.963 | locus YGL173C, strain kem1, hits give low values 0.953 | locus YGL227W, strain vid30, hits give low values 0.98 | locus YGL240W, strain doc1, hits give low values 0.963 | locus YGL248W, strain PDE1, hits give low values 1.01 | locus YGL253W, strain hxk2, hits give low values 0.995 | locus YGR078C, strain PAC10, hits give low values 1.02 | locus YGR135W, strain pre9, hits give low values 1.01 | locus YGR229C, strain SMI1, hits give low values 1.03 | locus YGR252W, strain gcn5, hits give low values 1.01 | locus YHR013C, strain ard1, hits give low values 0.982 | locus YHR027C, strain rpn1, hits give low values 0.98 | locus YHR030C, strain SLT2, hits give low values 1.01 and 0.973 | locus YHR079C, strain IRE1 (second series), hits give low values 1.02 | locus YHR079C, strain IRE1, hits give low values 0.97 | locus YHR094C, strain hxt1, hits give low values 1.01 | locus YHR129C, strain ARP1, hits give low values 1.01 | locus YHR142W, strain chs7, hits give low values 0.975 | locus YHR200W, strain rpn10, hits give low values 1.01 | locus YIL066C, strain RNR3, hits give low values 1.02 | locus YIL073C, strain SPO22, hits give low values 1.05 | locus YIL125W, strain kgd1, hits give low values 1.01 | locus YIR030C, strain dcg1, hits give low values 1.01 | locus YJL092W, strain hpr5, hits give low values 0.997 | locus YJL095W, strain BCK1 (second series), hits give low values 0.977 | locus YJL095W, strain BCK1, hits give low values 1.04 and 0.994 | locus YJL115W, strain asf1, hits give low values 0.967 | locus YJL129C, strain trk1, hits give low values 0.994 | locus YJL134W, strain LCB3, hits give low values 1.01 | locus YJL154C, strain vps35, hits give low values 0.989 | locus YJL164C, strain tpk1, hits give low values 0.997 | locus YJL166W, strain qcr8, hits give low values 0.943 | locus YJL168C, strain set2, hits give low values 1.01 | locus YJL187C, strain SWE1 (second series), hits give low values 1.03 | locus YJL187C, strain SWE1, hits give low values 0.994 | locus YJR043C, strain POL32, hits give low values 1.02 | locus YJR066W, strain TOR1, hits give low values 0.885
